Among the test systems are RPMI-8226 leukemia; OVCAR-8 ovarian; OVCAR-5 ovarian; OVCAR-4 ovarian; SK-OV-3 ovarian; IGROV1 ovarian; OVCAR-3 ovarian; HS 578T breast; NCI/ADR-RES ovarian; T-47D breast.
What all share (experiment): NCI-60 one-dose screen, 48 h (100 = growth as untreated, 0 = no growth, -100 = all killed)
Holding throughout (conditions): 10 µM unless noted

The panel holds about 83,000 compounds, 20% with a hit somewhere; the sample as a whole holds those more often.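 Plates (96-well) were seeded with cells, treated with compound at one concentration, and incubated for 48 hours before percent growth was determined.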 A number with no mark means an inactive call. Activity calls are given as the source filed them. The calls were made as follows: active = growth percent below 10; inactive = the rest.

On to `CC(C)C[C@H](C(=O)O)N(C)C(=O)[C@@H]1CCCN1C(=O)[C@H](C)OC(=O)[C@H](CCC(N)=O)NC(=O)[C@@H]1CCC(=O)N1`, for which the growth is 108% in the assay with RPMI-8226 leukemia; 103% with OVCAR-8 ovarian; 100% in the assay on OVCAR-5 ovarian; 86.8% with OVCAR-4 ovarian; 92.8% in the assay on SK-OV-3 ovarian; 114% in the assay with IGROV1 ovarian. Further, the growth with OVCAR-3 ovarian was 103%; in the assay with HS 578T breast, 107%; with NCI/ADR-RES ovarian it was 111%; with T-47D breast, 86.8%.

On to `Cc1[nH]c(N=Nc2ccccc2)nc1N=Nc1ccccc1`, for which the growth with RPMI-8226 leukemia is -2.66% (active); in the assay on OVCAR-8 ovarian, 14.7%; in the assay on OVCAR-5 ovarian, 18.8%; with OVCAR-4 ovarian, 30.3%; with SK-OV-3 ovarian it was 39%; with IGROV1 ovarian, -22.8% (active). The growth with OVCAR-3 ovarian is 33.2%; with HS 578T breast, 61.5%; in the assay on NCI/ADR-RES ovarian, 0.979% (active); with T-47D breast, 30.5%.

Regarding `Nc1ccc2c(c1)C(=O)C(=O)c1c-2nc2ccccn12`, the growth with RPMI-8226 leukemia is 14.7%; in the assay on OVCAR-8 ovarian, 8.18% (active); with OVCAR-5 ovarian, -47.4% (active); in the assay on OVCAR-4 ovarian, -95.4% (active); with SK-OV-3 ovarian it was 30.7%; in the assay with IGROV1 ovarian, -40.3% (active). Also, the growth was -19.8% (active) in the assay with OVCAR-3 ovarian, -6.56% (active) with HS 578T breast, 11.7% with NCI/ADR-RES ovarian and -53.5% (active) in the assay on T-47D breast.

Turning to `O=c1[nH]c(-c2cccc(F)c2)cc2cc(F)ccc12`, the growth was 22.5% with RPMI-8226 leukemia; 30.2% in the assay with OVCAR-8 ovarian; 48.4% in the assay with OVCAR-5 ovarian; 63.4% in the assay on OVCAR-4 ovarian; 26.1% with SK-OV-3 ovarian; 40.1% in the assay with IGROV1 ovarian. Besides, the growth is -11.9% (active) in the assay with OVCAR-3 ovarian, 34.7% with HS 578T breast, 6.86% (active) in the assay on NCI/ADR-RES ovarian and 49.8% in the assay with T-47D breast.

As to `CCCCc1n(Cc2ccc3ccccc3c2)c2ccccc2[n+]1Cc1ccc2ccccc2c1`, the growth in the assay with RPMI-8226 leukemia was -37.9% (active); in the assay with OVCAR-8 ovarian it was -76.7% (active); in the assay with OVCAR-5 ovarian it was -94.1% (active); in the assay with OVCAR-4 ovarian it was -90.7% (active); with SK-OV-3 ovarian, -65.5% (active); in the assay on IGROV1 ovarian it was -80.1% (active). For the same compound, the growth in the assay with OVCAR-3 ovarian is -87.8% (active); in the assay with HS 578T breast, -61.5% (active); in the assay on NCI/ADR-RES ovarian it was 63.2%; in the assay on T-47D breast, -62.1% (active).

In the case of `COc1ccc(/C=C(/C(=O)N2CCN(Cc3ccccc3)CC2)c2cc(OC)c(OC)c(OC)c2)cc1O`, the growth with RPMI-8226 leukemia was 66.9%; with OVCAR-8 ovarian, 80.1%; in the assay with OVCAR-5 ovarian, 99.9%; in the assay with OVCAR-4 ovarian, 90.3%; in the assay on SK-OV-3 ovarian, 65.5%; in the assay on IGROV1 ovarian, 68.4%. The growth was 30.8% in the assay with OVCAR-3 ovarian, 65.1% in the assay with HS 578T breast, 71.7% with NCI/ADR-RES ovarian and 77.2% in the assay on T-47D breast.

On to `C=C(C)[C@@H]1CC[C@]2(C(=O)NCCCO)CC[C@]3(C)[C@H](CC[C@@H]4[C@@]5(C)CCCNC(C)(C)[C@@H]5CC[C@]43C)[C@@H]12`, for which the growth with RPMI-8226 leukemia was 29%; with OVCAR-8 ovarian, 87.4%; in the assay with OVCAR-5 ovarian it was 88%; in the assay on OVCAR-4 ovarian it was 69.3%; with SK-OV-3 ovarian it was 85.5%; in the assay with IGROV1 ovarian, 75.9%. The growth is 79.2% in the assay with OVCAR-3 ovarian, 61.9% with HS 578T breast, 82.7% in the assay with NCI/ADR-RES ovarian and 43.8% in the assay on T-47D breast.

Regarding `CC(=O)c1cc2c(N)c(C(=O)Nc3ccccn3)sc2nc1C`, the growth in the assay on RPMI-8226 leukemia was 99.2%; with OVCAR-8 ovarian, 103%; with OVCAR-5 ovarian, 89.4%; in the assay with OVCAR-4 ovarian, 99.4%; in the assay with SK-OV-3 ovarian, 48.3%; in the assay with IGROV1 ovarian it was 92.8%. Besides, the growth in the assay on OVCAR-3 ovarian was 92.2%; in the assay on HS 578T breast, 74.2%; in the assay with NCI/ADR-RES ovarian, 94.7%; in the assay on T-47D breast it was 94.5%.

`COC(=O)/C=C/c1cc(OC)c2c(c1)[C@@H](C(=O)OC)[C@H](c1ccc(OC)c(OC)c1)O2`: the growth in the assay on RPMI-8226 leukemia was 12.6%; in the assay with OVCAR-8 ovarian, 30.8%; in the assay with OVCAR-5 ovarian, 77%; with OVCAR-4 ovarian it was 42.6%; in the assay on SK-OV-3 ovarian, 66.8%; in the assay with IGROV1 ovarian, 43.2%. In addition, the growth in the assay with OVCAR-3 ovarian was -15.8% (active); in the assay on HS 578T breast, 37.5%; with NCI/ADR-RES ovarian, 16.6%; in the assay on T-47D breast, 33.1%.

For the compound `COc1ccccc1-c1ccc2nc(NC(=O)Nc3cc(C(F)(F)F)cc(C(F)(F)F)c3)sc2c1`, the growth in the assay with RPMI-8226 leukemia was -15.9% (active); in the assay with OVCAR-8 ovarian, 9.39% (active); in the assay with OVCAR-5 ovarian it was 20.5%; with OVCAR-4 ovarian, 16.5%; with SK-OV-3 ovarian, -13.2% (active); in the assay with IGROV1 ovarian, 42.4%. The growth with OVCAR-3 ovarian is 8% (active); in the assay on HS 578T breast, -0.697% (active); in the assay on NCI/ADR-RES ovarian it was 5.44% (active); in the assay on T-47D breast, -13.5% (active).

Turning to `Cc1cccc(C)c1NCc1nnc(-c2ccc(O)cc2)o1`, the growth is 95.5% with RPMI-8226 leukemia; 107% in the assay on OVCAR-8 ovarian; 95.5% with OVCAR-5 ovarian; 99% in the assay with OVCAR-4 ovarian; 114% in the assay on SK-OV-3 ovarian; 99.9% with IGROV1 ovarian. Besides, the growth was 99.4% in the assay with OVCAR-3 ovarian, -4.35% (active) in the assay on HS 578T breast, 96.8% in the assay with NCI/ADR-RES ovarian and 91.5% in the assay on T-47D breast.

Turning to `C/C(=N/Nc1nc2ccccc2n1C)c1ccccn1`, the growth in the assay on RPMI-8226 leukemia was -17.5% (active); in the assay with OVCAR-8 ovarian it was 0.773% (active); with OVCAR-5 ovarian it was 35.3%; with OVCAR-4 ovarian, 20.8%; in the assay on SK-OV-3 ovarian, -0.894% (active); in the assay with IGROV1 ovarian, 18%. In addition, the growth is 10.3% in the assay on OVCAR-3 ovarian, 44.5% in the assay with HS 578T breast, -7.51% (active) in the assay with NCI/ADR-RES ovarian and 8.05% (active) in the assay with T-47D breast.

On to `O=C(CCCC(=O)Nc1ccc(-n2nnc3cc(Cl)c(Cl)cc32)cc1)Nc1ccc(-n2nnc3cc(Cl)c(Cl)cc32)cc1`, for which the growth in the assay on RPMI-8226 leukemia is 81.1%; in the assay with OVCAR-8 ovarian, 25.5%; with OVCAR-5 ovarian, 87.6%; in the assay with OVCAR-4 ovarian it was -5.56% (active); in the assay on SK-OV-3 ovarian, 31%; with IGROV1 ovarian, 59.8%. The growth was 56.1% in the assay with OVCAR-3 ovarian, 49.8% with HS 578T breast, 84.5% with NCI/ADR-RES ovarian and 36.7% in the assay on T-47D breast.

Take `COc1ccc(C(C)c2cc(OC)c(OC)c(OC)c2)cc1` (stereo not given): the growth was 15.3% with RPMI-8226 leukemia; 10.9% with OVCAR-8 ovarian; 50.3% in the assay on OVCAR-5 ovarian; 34.3% in the assay on OVCAR-4 ovarian; 33.2% with SK-OV-3 ovarian; 28.5% in the assay with IGROV1 ovarian. Further, the growth was -14.1% (active) in the assay on OVCAR-3 ovarian, 37.5% in the assay with HS 578T breast, 13.8% in the assay on NCI/ADR-RES ovarian and 63.1% in the assay on T-47D breast.

The values are drawn from PubChem BioAssay (NCI).
